Assay results from PubChem BioAssay (NCATS).
Inconclusive results are not listed. A number with no mark means an inactive call. Calls of active or inactive are those of the source. Calls follow the shape of the dose curve; as a rule, active = well fitted cell-killing curve with a large enough effect; inconclusive = small, poorly fitted or top-dose-only effect, or effect the other way; inactive = no such curve, though single readings can be large or run the other way.
Potency is read from the fitted curve at half-maximal effect.

Experiment: Quantitative High-Throughput drug screen in 47 multiple myeloma cell lines against the NCATS MIPE library collection: OPM1_PLB cell viability assay (AID 1918989); also: nearly all actives have a fitted effect of over 40% in size;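 as to viability (% of control): 100% = DMSO-only wells and 0% = media-only wells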
Conditions: CellTiter-Glo, 48 h; series mostly up to 45.8 µM; viability (% of control): at the top concentration
Method in brief: (§1)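 Plated at 500 cells per well, myeloma lines received MIPE 4.0 compounds by pin tool. Following 48 h culture at 37 °C, CellTiter-Glo luminescence gave viability relative to DMSO and media-only controls.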
For O=C(O)c1cccnc1, the “viability (% of control)” value was 125%. In the case of NC1(c2ccc(-c3nc4ccn5c(=O)[nH]nc5c4cc3-c3ccccc3)cc2)CCC1, the Potency is reported as 3.32 µM (active). With Nc1nc(N)nc(-c2cc(Cl)ccc2Cl)n1 the “viability (% of control)” value was 126%. With CN1CCN(c2c(F)cc3c(=O)c(C(=O)O)cn4c3c2OCN4C)CC1 the “viability (% of control)” value was 130%. With COc1cccc(N(C)C(=S)Oc2ccc3c(c2)CCCC3)n1 the “viability (% of control)” value was 144%. In the case of CCCN[C@H]1CCc2nc(N)sc2C1, the “viability (% of control)” value is reported as 140%. For CC1CC2C3CCC4=CC(=O)C=C[C@]4(C)[C@@]3(F)[C@@H](O)C[C@]2(C)[C@@]1(O)C(=O)CO (some centres not stated), the Potency was 2.35 µM (active). In the case of O=C(O)c1cn(C2CC2)c2cc(N3CCNCC3)c(F)cc2c1=O, the “viability (% of control)” value is reported as 130%. In the case of COCCCOc1cc(C[C@@H](C[C@H](N)[C@@H](O)C[C@H](C(=O)NCC(C)(C)C(N)=O)C(C)C)C(C)C)ccc1OC, the “viability (% of control)” value is reported as 136%. For CCn1cc(C(=O)O)c(=O)c2cc(F)c(N3CCNCC3)cc21, the “viability (% of control)” value was 154%. For NC(N)=NC(N)=NCCc1ccccc1, the Potency was 20.9 µM (active). In the case of Cc1ccnc2c1NC(=O)c1cccnc1N2C1CC1, the “viability (% of control)” value is reported as 154%. For Cn1c(=O)c2c(ncn2CC(O)CO)n(C)c1=O (configuration not stated), the “viability (% of control)” value was 128%. With Cc1cccc(N(C)C(=S)Oc2ccc3ccccc3c2)c1 the “viability (% of control)” value was 140%. For CCOC(=O)c1ccc(OC(=O)CCCCCN=C(N)N)cc1, the “viability (% of control)” value was 138%. In the case of CCN(C)C(=O)Oc1cccc([C@H](C)N(C)C)c1, the “viability (% of control)” value is reported as 143%.

Experiment: Quantitative High-Throughput drug screen in 47 multiple myeloma cell lines against the NCATS MIPE library collection: SKMM1_PLB cell viability assay (AID 1919863); also: nearly all actives have a fitted effect of over 35% in size
Conditions: SKMM1 myeloma viability, CellTiter-Glo ATP, 48 h; viability: hits give low values
Method in brief: as §1
In the case of COc1ccc2c(c1)c(CC(=O)OCC(=O)O)c(C)n2C(=O)c1ccc(Cl)cc1, the viability is reported as 138%. COc1ccc(-c2ccc3cc(C(=O)O)ccc3c2)cc1C12CC3CC(CC(C3)C1)C2 gave a viability of 119%. Work on C[C@@H](NCCCc1cccc(C(F)(F)F)c1)c1cccc2ccccc12 yielded a viability of 110%. Compound C[C@]12C=CC(=O)C=C1CC[C@@H]1[C@@H]2C(=O)C[C@@]2(C)[C@H]1CC[C@]2(O)C(=O)CO has a viability of 141%. For COc1ncnc(NS(=O)(=O)c2ccc(N)cc2)c1OC, the viability was 128%. With COc1ccccc1OCC(O)COC(N)=O (configuration not stated) the viability was 136%. For O=C(O)c1cc(=O)[nH]c(=O)[nH]1, the viability was 112%. Compound O=C(O)c1cccnc1 has a viability of 107%. For CCn1cc(C(=O)O)c(=O)c2cc(F)c(N3CCN(C)CC3)cc21, the Potency was 5.26 µM (active). With NC1(c2ccc(-c3nc4ccn5c(=O)[nH]nc5c4cc3-c3ccccc3)cc2)CCC1 the Potency was 7.43 µM (active). With Nc1nc(N)nc(-c2cc(Cl)ccc2Cl)n1 the viability was 131%. For COc1cccc(N(C)C(=S)Oc2ccc3c(c2)CCCC3)n1, the viability was 139%. For CC(C)Cn1cnc2c(N)nc3ccccc3c21, the Potency was 14.8 µM (active). With CCCN[C@H]1CCc2nc(N)sc2C1 the viability was 141%. O=C(O)c1cn(C2CC2)c2cc(N3CCNCC3)c(F)cc2c1=O showed a viability of 166%. COc1cnc(NS(=O)(=O)c2ccc(N)cc2)nc1 gave a viability of 141%. For CCOc1cc(N)c(Cl)cc1C(=O)NCC1CN(Cc2ccc(F)cc2)CCO1 (configuration not stated), the viability was 114%. For Cc1cccc(N(C)C(=S)Oc2ccc3ccccc3c2)c1, the viability was 112%. CC(C)(Sc1cc(C(C)(C)C)c(O)c(C(C)(C)C)c1)Sc1cc(C(C)(C)C)c(O)c(C(C)(C)C)c1 showed a viability of 149%. In the case of CCOC(=O)c1ccc(OC(=O)CCCCCN=C(N)N)cc1, the viability is reported as 127%. In the case of COc1c(N2CCNC(C)C2)c(F)cc2c(=O)c(C(=O)O)cn(C3CC3)c12 (configuration not stated), the viability is reported as 135%.

Experiment: Quantitative High-Throughput drug screen in 47 multiple myeloma cell lines against the NCATS MIPE library collection: U266_ATCC cell viability assay (AID 1919864); also: nearly all actives have a fitted effect of over 35% in size;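 as to viability (% of DMSO control): 0% = media-only wells without cells and 100% = DMSO-only wells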
Conditions: U266 myeloma viability, CellTiter-Glo ATP luminescence, 48 h; series mostly up to 45.8 µM; viability (% of DMSO control): at the top concentration
Method in brief: as §1
In the case of COc1ccc2c(c1)c(CC(=O)OCC(=O)O)c(C)n2C(=O)c1ccc(Cl)cc1, the “viability (% of DMSO control)” value is reported as 144%. With COc1ccc(-c2ccc3cc(C(=O)O)ccc3c2)cc1C12CC3CC(CC(C3)C1)C2 the Potency was 5.26 µM (active). With C[C@@H](NCCCc1cccc(C(F)(F)F)c1)c1cccc2ccccc12 the “viability (% of DMSO control)” value was 121%. For C[C@]12C=CC(=O)C=C1CC[C@@H]1[C@@H]2C(=O)C[C@@]2(C)[C@H]1CC[C@]2(O)C(=O)CO, the “viability (% of DMSO control)” value was 134% [at 23.2 µM]. In the case of COc1ncnc(NS(=O)(=O)c2ccc(N)cc2)c1OC, the “viability (% of DMSO control)” value is reported as 150%. In the case of COc1ccccc1OCC(O)COC(N)=O (configuration not stated), the “viability (% of DMSO control)” value is reported as 136%. With O=C(O)c1cc(=O)[nH]c(=O)[nH]1 the “viability (% of DMSO control)” value was 124%. For CCN[C@H]1C[C@H](C)S(=O)(=O)c2sc(S(N)(=O)=O)cc21, the “viability (% of DMSO control)” value was 129%. With COc1cc2ncnc(Nc3cccc(Cl)c3)c2cc1OC the Potency was 0.132 µM (active). With O=C(O)c1cccnc1 the “viability (% of DMSO control)” value was 141%. For CCn1cc(C(=O)O)c(=O)c2cc(F)c(N3CCN(C)CC3)cc21, the “viability (% of DMSO control)” value was 158%. With NC1(c2ccc(-c3nc4ccn5c(=O)[nH]nc5c4cc3-c3ccccc3)cc2)CCC1 the Potency was 20.9 µM (active). With Nc1nc(N)nc(-c2cc(Cl)ccc2Cl)n1 the “viability (% of DMSO control)” value was 125%. In the case of CN1CCN(c2c(F)cc3c(=O)c(C(=O)O)cn4c3c2OCN4C)CC1, the “viability (% of DMSO control)” value is reported as 117%. In the case of COc1cccc(N(C)C(=S)Oc2ccc3c(c2)CCCC3)n1, the “viability (% of DMSO control)” value is reported as 106%. With CC(C)Cn1cnc2c(N)nc3ccccc3c21 the Potency was 20.9 µM (active). With CCCN[C@H]1CCc2nc(N)sc2C1 the “viability (% of DMSO control)” value was 110%. For O=C(O)c1cn(C2CC2)c2cc(N3CCNCC3)c(F)cc2c1=O, the “viability (% of DMSO control)” value was 131%. With COc1cnc(NS(=O)(=O)c2ccc(N)cc2)nc1 the “viability (% of DMSO control)” value was 133%. With CCOc1cc(N)c(Cl)cc1C(=O)NCC1CN(Cc2ccc(F)cc2)CCO1 (configuration not stated) the “viability (% of DMSO control)” value was 140%. In the case of Cc1ccnc2c1NC(=O)c1cccnc1N2C1CC1, the Potency is reported as 16.6 µM (active). In the case of Cc1cccc(N(C)C(=S)Oc2ccc3ccccc3c2)c1, the Potency is reported as 20.9 µM (active). With CC(C)(Sc1cc(C(C)(C)C)c(O)c(C(C)(C)C)c1)Sc1cc(C(C)(C)C)c(O)c(C(C)(C)C)c1 the Potency was 3.32 µM (active). In the case of CCOC(=O)c1ccc(OC(=O)CCCCCN=C(N)N)cc1, the “viability (% of DMSO control)” value is reported as 147%. In the case of COc1c(N2CCNC(C)C2)c(F)cc2c(=O)c(C(=O)O)cn(C3CC3)c12 (configuration not stated), the “viability (% of DMSO control)” value is reported as 126%.
